Screening data deposited in PubChem by several laboratories.
Smad3 inh: Smad3 (human) transcription factor binding inhibition; TR-FRET Smad3/Dy647-FoxH1 peptide binding, europium anti-His; inhibition, % at 25 µM; 0.29% of 88,000 active; AID 630;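 active means compounds that reduce the energy-transfer binding signal between the protein and its labelled peptide by more than half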
ERb SRC1 inh: ER-beta (human) coactivator binding inhibition. AID 633. Q92731. inhibition, % at 25.6 µM. 1.3% of 86,000 active. TR-FRET ER-beta LBD / SRC1-Cy5 peptide binding; receptor agonist-loaded with 1 µM estradiol;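 active means compounds whose percent inhibition of the receptor-coactivator binding signal exceeds about 50% in the single-dose screen, limit read from the data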
PLK1 PBD inh: Plk1 (human) PBD binding inhibition. P53350. Plk1 PBD phosphopeptide binding, fluorescence polarization. inhibition, %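 (tested at about 20 µM)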. 0.13% of 97,000 active. AID 693; in the data active means inhibition above about 34%, passing the limit was not always enough
PLK1 kinase inh: blocks human PLK1 kinase activity | 0.53% of 97,000 active | AID 619 | recombinant PLK1 kinase, TR-FRET peptide phosphorylation | inhibition, % at 10 µM | P53350;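 active means inhibition of 50% or more in the single-concentration screen; inactive means inhibition below 50%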
ERa SRC1 inh: blocks coactivator binding to human estrogen receptor alpha | TR-FRET ER-alpha LBD / SRC-1 peptide, estradiol-bound | inhibition, % at 25.6 µM | 1.7% of 86,000 active; in the data active means inhibition above about 50%
Target sequence (P03372 whole entry, looked up, the tested form may be a part): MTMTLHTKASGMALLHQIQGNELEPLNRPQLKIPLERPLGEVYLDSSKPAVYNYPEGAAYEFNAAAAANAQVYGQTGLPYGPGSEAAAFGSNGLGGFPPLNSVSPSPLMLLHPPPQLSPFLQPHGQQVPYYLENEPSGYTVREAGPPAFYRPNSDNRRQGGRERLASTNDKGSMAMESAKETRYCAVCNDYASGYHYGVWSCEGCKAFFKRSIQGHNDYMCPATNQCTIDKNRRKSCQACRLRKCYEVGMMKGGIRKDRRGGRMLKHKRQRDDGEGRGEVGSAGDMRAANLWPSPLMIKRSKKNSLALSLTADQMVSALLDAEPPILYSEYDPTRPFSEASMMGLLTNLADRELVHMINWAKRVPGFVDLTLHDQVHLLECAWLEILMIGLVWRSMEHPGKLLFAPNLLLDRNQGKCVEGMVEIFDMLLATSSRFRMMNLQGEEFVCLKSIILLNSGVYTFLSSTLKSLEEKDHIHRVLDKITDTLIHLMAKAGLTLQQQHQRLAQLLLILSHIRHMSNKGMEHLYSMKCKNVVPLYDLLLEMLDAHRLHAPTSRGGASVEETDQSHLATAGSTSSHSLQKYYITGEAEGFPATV
ERa SRC1 pot: ER-alpha (human) coactivator binding potentiation | P03372 | TR-FRET ERalpha-LBD/SRC-Cy5 coactivator binding, 2 h; 100 = basal binding, no effect | coactivator binding (% of control), % at 25.6 µM | 1.3% of 86,000 active; in the data active means activity above about 200%;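 further: binding measured in presence of low estradiol as agonist stimulus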
Hits are given with their value; . = inactive; / = no result shown; [ ] = dose if it differs, or a comment. Rows were chosen to be rich in hits. Some 3.3% of all compounds tested hit in one or more screens of this group.

SMILES	Smad3 inh	ERb SRC1 inh	PLK1 PBD inh	PLK1 kinase inh	ERa SRC1 inh	ERa SRC1 pot
CCC(=O)Oc1c(-c2ccccc2)c2nc3ccccc3nc2c2ccccc12	.	.	.	.	.	221[fluorescence artefact?]
COc1ccccc1N1CCN(C(=O)c2ccc3nc(-c4ccco4)c(-c4ccco4)nc3c2)CC1	.	66.3	.	.	67.9[fluorescence artefact?]	.
O=C(NCc1ccc(OC(F)(F)F)cc1)C1CC(c2c(Cl)cccc2Cl)=NO1 (stereo not given)	/	/	.	.	/	/
Cc1ccc2nc(SCC(=O)NCc3ccco3)c(C#N)cc2c1	.	.	.	.	.	.
COc1cccc(-c2cc(C(F)(F)F)c3c(N)c(C#N)sc3n2)c1	/	/	.	.	/	/
Cc1ccnc(NS(=O)(=O)c2ccc(NC(=O)c3ccc(C)o3)cc2)n1	.	.	.	.	.	.
Cc1cccc2[nH]c3c(N4CCC5(CC4)OCCO5)ncnc3c12	/	/	.	.	/	/
CCOC(=O)c1ccc(Nc2ncnc3nc[nH]c23)cc1	.	.	.	67.9	.	.
NC(=O)c1ccc2c(c1)OCCO2	.	.	.	.	.	.
CCCSc1nc2c(cnn2-c2ccc(Cl)cc2)c(=O)[nH]1	/	/	.	.	/	/
CC(=O)Nc1cc(CN2CCCCC2)c(O)c2ncccc12	.	/	/	/	/	/
CCOc1ccccc1-c1nc(-c2cc3ccccc3nc2OC)no1	.	67	.	.	.	.
COc1cc(-c2nnc(SCC(=O)c3ccccc3)o2)cc(OC)c1OC	.	.	.	.	.	.
COC(C(=O)Nc1ccc(S(=O)(=O)N2CCCCC2)cc1)c1ccccc1 (stereo not given)	.	.	.	.	.	.
O=C(NCc1cccs1)O[C@H]1C[C@H]2CC[C@@H]1C2	.	/	/	/	/	/
COc1ccc(S(=O)(=O)N(C)CC(=O)Nc2ccccc2C(F)(F)F)cc1Cl	.	.	.	.	.	.
CCSCCOC(=O)C1=C(C)NC(=O)NC1c1ccccc1 (stereo not given)	.	.	.	60.6	.	.
CN(CCc1ccccn1)c1ccc2c(c1)C(=O)c1ccccc1-2	.	/	/	/	/	/
O=C(NC1C2CC3CC(C2)CC1C3)C1CC1 (stereo not given)	.	.	.	.	.	.
Clc1ccc(CN2CCN(c3ncnc4scc(-c5cccs5)c34)CC2)cc1	.	.	.	62.2	.	.
COc1cccc2cc(C(=O)Nc3cccnc3N3CCOCC3)c(=O)oc12	.	.	.	.	.	289
CC(C)[C@@H]1O[C@H](/C=C/c2ccccc2)OCC1(C)C	.	/	/	/	/	/
O=C(Cc1cccs1)Nc1ccc(S(=O)(=O)Nc2ncccn2)cc1	.	84	.	.	88[fluorescence artefact?]	.
Nc1ncnc2nc(-c3ccc(C[P+](c4ccccc4)(c4ccccc4)c4ccccc4)cc3)[nH]c12	.	/	/	/	/	/
CC1=NOC(=O)/C1=C\c1ccc(-c2cc(Cl)ccc2Cl)o1	.	.	.	.	.	.
SMILES	Smad3 inh	ERb SRC1 inh	PLK1 PBD inh	PLK1 kinase inh	ERa SRC1 inh	ERa SRC1 pot
CCCn1c(SCC(=O)N2c3ccccc3CCc3ccccc32)nc2c1c(=O)n(C)c(=O)n2C	/	/	.	.	/	/
c1coc(-c2nnc3sc(Cc4cccs4)nn23)c1	.	67.1	.	.	86.5[fluorescence artefact?]	.
O=C(NCc1ccco1)c1ccc(Cn2c(=O)c3ccccc3n(Cc3cccc(Cl)c3)c2=O)cc1	.	.	.	.	66.6[fluorescence artefact?]	.
Cc1cc(C(=O)O)ccc1-n1c(C)ccc1C	.	.	.	.	57.4	.
Cc1cc(C(=O)CSc2nnc(-c3ccccc3)n2Cc2ccc3c(c2)OCO3)c(C)n1C	.	.	.	.	.	.
NC(=O)c1sc2nc3c(c(-c4ccco4)c2c1N)CCC3	.	54.1[fluorescence artefact?]	.	.	.	.
Cc1sc2nc3c4ccccc4c(NCc4ccco4)nn3c(=O)c2c1C	.	.	.	.	56[fluorescence artefact?]	.
CCSc1nc2ccc(OC)cc2cc1C#N	.	.	.	.	.	.
O=C(Cc1cccs1)Nc1ccc(S(=O)(=O)N2CCCCC2)cc1	.	84	.	.	96[fluorescence artefact?]	.
CCOC(=O)CCCN	.	/	/	/	/	/
CC1(C)O[C@@H]2[C@@H](CO[C@H]2c2[nH]nc3c(=O)[nH]c(=O)[nH]c23)O1	.	/	/	/	/	/
CC(=O)N[C@H](Cc1ccc(O)cc1)C(=O)O	.	/	/	/	/	/
Cc1noc(/C=C/N(C)C)c1S(=O)(=O)N1CCN(c2ccccc2)CC1	.	.	.	69	.	.
Cc1cc(C(C)(C)C)c(OCCCN2CCOCC2)c(C(C)(C)C)c1	.	/	/	/	/	/
O=C(NCC(=O)N(Cc1cccs1)C(C(=O)NC1CCCC1)c1ccncc1)c1ccco1 (stereo not given)	.	.	.	.	98.9[fluorescence artefact?]	.
COc1ccccc1-c1nn2c(-c3ccco3)nnc2s1	.	.	.	.	.	.
Cc1cc(NC(=O)c2cnn3cccnc23)nn1CC(=O)Nc1cccnc1	.	.	.	.	.	.
Cc1cc(=O)n(C)c(=O)n1CC(=O)N1CCCCCC1	.	.	.	.	.	.
